The record followed here is PubChem BioAssay (EPA / NIEHS).

Activity calls are given as the source filed them. How the source made its calls: active means hit-call score of the fitted dose curve at least 0.9, where 1 is the maximum; inactive means score below 0.9.

Read-out in the test: ABC Transporter (ABCB11), ABCB11 (gene 8647)
Kind of test: LTEA_HepaRG_ABCB11: Life Technologies and Expression Analysis (LTEA) Assay for ABC Transporter (ABCB11) using HepaRG (AID 2283463). As to conditions: mRNA level, 48 h; actives raise or lower the signal. As for the experimental part: LTEA_HepaRG is a cell based, multiplexed-readout assay that uses HepaRG, a human liver cell line, with measurements taken at 48 hours after chemical dosing on a 96-well plate.LTEA_HepaRG_ABCB11 is one of 102 assay component(s) measured in the LTEA HepaRG cell culture assay. It is a marker of Steatosis/NR mediated transport.Data from the assay component LTEA_HepaRG_ABCB11 was analyzed into 1 endpoint. This assay endpoint, LTEA_HepaRG_ABCB11, was analyzed with bidirectional fitting relative to DMSO as the negative control and baseline of activity. Using a type of inducible reporter, measures of mRNA induction for gain or loss-of-signal activity can be used to understand regulation of transcription factor activity. To generalize the intended target to other relatable targets, this assay endpoint is annotated to the transporter intended target family, where the subfamily is ABC transporter.
A total of 1060 chemcials from the ToxCast library were tested in eight-point concentration-response experiments. Cell culture and cytotoxicity assays were conducted at Thermo Fisher Scientific's Custom Services facility (Madison, WI). A single lot of human HepaRG cells (Thermo Fisher Scientific, Frederick, MD) was used for the cell culture experiments. 96-well format collagen type I coated plates of human HepaRG cells were prepared using established methods. Briefly, cryopreserved HepaRG cells were thawed, plated at a density of approximately 100,000 cells/well in HepaRG Thaw, Plate, and General Purpose media (HPRG770, Thermo Fisher Scientific), and incubated for 48 hours. 0.5% DMSO was selected as vehicle control to balance the requisite need of DMSO in HepaRG cultures to maintain differentiation (for example, baseline metabolism, proportions of hepatocytes vs. cholangiocytes), while enabling further hepatic receptor pathway activation (for example, PXR and CAR) in response to chemical exposure. 48 hours after plating, the culture medium was replaced with HepaRG Serum-Free Incudtion Media. Cells were exposed to each test chemical in duplicate and maintained in CO2 incubators for another 48 hours. Chemical plates were thawed to room temperature and 200x concentrations of treatment groups were prepared. 8-point conentration-reponse curves were made with the highest exposure at 100 uM, followed by half-log dilutions, all in 0.5% DMSO. Each test plate contained variouse controls, induction positive controls (1mM phenobarbital), cytotoxicity positive controls ([…] aflatoxin B1), vehicle controls (0.5% DMSO), and total lysis controls (0.5% DMSO). Cell morphology images were taken using an Essen IncuCyte FLR automated microscope, with six 96-well plates imaged in about 24 minutes. Images were captured and exported and JPEG files. Spent culture media was transfered to black-well plates for the LDH assay, and remaining media was sorted at -80 C for later use. Cells were treated with RLT buffer and frozen until shipped for gene expression analysis. Total RNA was isolated from the cell suspension in 75 uL of Buffer RLT (Qiagen, Germantown, MD 20874) by Quintiles/Expression Analysis (Durham, NC) using a custom isolation procedure. Total RNA from each plate well was transferred to a preamplification plate. Fluidigm's 96.96 Dynamic ArrayTM (Fluidigm, Amsterdam, the Netherlands) technology was used for gene expression analyses by quantitative reverse transcription polymerase chain reaction (qRT-PCR, performed by Quintiles/Expression Analysis, Durham, NC)89. Standard TaqManTM Assays (Applied Biosystems/ThermoFisher Scientific, Foster City, CA) were used to assess the expression of 93 genes selected based on their selectivity and sensitivity to important hepatic receptors known to be modulated by environmental chemicals; importance in human hepatocyte functionality; and hepatotoxicity. […]
Consider `Cc1nc(C)nc(N2C[C@@H](C)N(c3ccnc([C@@H](C)O)n3)[C@@H](C)C2)n1`, for which the call was inactive.
As to `COCCOCCOC`, the AC50 was 0.922 µM (active).
With `Cc1cc(NC(=O)C(=O)O)cc(C)c1Oc1ccc(O)c2c1CCC2`, the AC50 is 0.00778 µM (active).
For the molecule `CC=Cc1ccc(O)c(OC)c1`, the molecule was classed as inactive.
Still for that read-out and setting: to `CCOC(=O)CCC(=O)OCC` belongs “inactive”.
The same measure, in the same setting: to `Cc1cccc(C)c1O` belongs “inactive”; to `Clc1cc(Cl)c(Cl)cc1Cl`, “inactive”.
On the same count and under the same terms, the result for `Cc1ccccc1Cl` reads “inactive”.
With `CCCCCCCCCCC`, the result was inactive.
On the same count and under the same terms, the result for `CCCCCC(=O)O` reads “inactive”; that for `Cc1ccc(C)c(O)c1C`, “inactive”.
Regarding `O=C(O)Cc1ccccc1Nc1c(Cl)cccc1Cl`, the molecule was classed as inactive.
Same read-out and setting: to `C[C@]12C=CC(=O)C=C1CC[C@@H]1[C@@H]2C(=O)C[C@@]2(C)[C@H]1CC[C@]2(O)C(=O)CO` belongs “inactive”.
`CC(C)(C)c1cc(O)c(C(C)(C)C)cc1O`: the AC50 was 72.7 µM (active).
`CNCc1cc(F)ccc1Oc1ccc(Cl)c(Cl)c1`: the molecule was classed as inactive.
The same measure, in the same setting: the result for `CCCCCCOCCO` reads “inactive”.
As for `Oc1ccc2ccccc2c1N=Nc1ccccc1`, the AC50 was 6.98 µM (active).
In the case of `COC(=O)c1ccc(O)cc1`, the call was inactive.
As for `COc1cc(S(=O)(=O)O)c(C)cc1N=Nc1c(O)ccc2cc(S(=O)(=O)O)ccc12`, the call was inactive.
In the case of `CN[C@H]1CC[C@@H](c2ccc(Cl)c(Cl)c2)c2ccc(S(N)(=O)=O)cc21`, the AC50 is 15.8 µM (active).
Take `O=c1c(O)c(-c2ccc(O)c(O)c2)oc2cc(O)cc(O)c12`: the AC50 was 76.7 µM (active).
In the case of `Cc1ccc2ncccc2c1`, the molecule was classed as inactive.
Still for that read-out and setting: to `Nc1ccc(S(=O)(=O)c2ccc(N)cc2)cc1` belongs “inactive”.
Consider `CC(=O)C(C)=CC1C(C)=CCCC1(C)C` (stereo not given), for which the molecule was classed as inactive.
In the case of `Cc1ccc(Cl)cc1`, the molecule was called inactive.
Same read-out and setting: to `NS(=O)(=O)c1cc2c(cc1Cl)NCNS2(=O)=O` belongs “inactive”; to `Cc1c(C(=O)O)c(O)cc2c1C(=O)c1c(O)c([C@@H]3O[C@H](CO)[C@@H](O)[C@H](O)[C@H]3O)c(O)c(O)c1C2=O`, “inactive”.
Turning to `O=[N+]([O-])C(CO)(CO)CO`, the call was inactive.
Still for that read-out and setting: the result for `NC(=O)Cn1c(=O)cc(CCN2CCN(c3nccc4sccc34)CC2)c2ccc(F)cc21` reads “inactive”; that for `CC1=C(/C=C/C(C)=C/C=C/C(C)=C/CO)C(C)(C)CCC1`, “inactive”.
Consider `CCc1c(C(=O)NN2CCCCC2)nn(-c2ccc(Cl)cc2Cl)c1-c1ccc(Br)cc1`, for which the AC50 is 39 µM (active).
`CCCCCCCCCCCCCCCC`: the molecule was classed as inactive.
The same measure, in the same setting: the result for `CCCCCCCCCCO` reads “inactive”.
Same read-out and setting: the result for `CCCCOC(=O)CCCCCCCCC(=O)OCCCC` reads “inactive”; that for `COCCOC[C@H](CC1(C(=O)NC2CCC(C(=O)O)CC2)CCCC1)C(=O)Oc1ccc2c(c1)CCC2` (stereo not given in full), “inactive”; that for `COc1ccc(C)cc1N`, “inactive”.
The same measure, in the same setting: the result for `CC1(C)NC(=O)NC1=O` reads “inactive”; that for `CCOC(=O)C(C)(C)Oc1ccc(Cl)cc1`, “inactive”; that for `CCNc1cccc(C)c1`, “inactive”.
Consider `C1CCC(SSC2CCCCC2)CC1`, for which the result was inactive.

In general, AC50 refers to the concentration at which the activity in the assay is half-maximal.
